Hit rate of the full screen: of about 360,000 compounds, about 10,000 (2.8%) were called active. Inconclusive results (about 4%) are left out. The full list was thinned out, with actives kept by preference. Values without a mark were called inactive. Calls follow the shape of the dose curve; as a rule, active = well fitted inhibition curve with a large enough effect; inconclusive = small, poorly fitted or top-dose-only effect; inactive = flat fitted curve, though single readings scatter.
Target: Serine/threonine-protein kinase PLK1 (Homo sapiens) (UniProt P53350)
Sequence (P53350 whole entry, looked up, the tested form may be a part): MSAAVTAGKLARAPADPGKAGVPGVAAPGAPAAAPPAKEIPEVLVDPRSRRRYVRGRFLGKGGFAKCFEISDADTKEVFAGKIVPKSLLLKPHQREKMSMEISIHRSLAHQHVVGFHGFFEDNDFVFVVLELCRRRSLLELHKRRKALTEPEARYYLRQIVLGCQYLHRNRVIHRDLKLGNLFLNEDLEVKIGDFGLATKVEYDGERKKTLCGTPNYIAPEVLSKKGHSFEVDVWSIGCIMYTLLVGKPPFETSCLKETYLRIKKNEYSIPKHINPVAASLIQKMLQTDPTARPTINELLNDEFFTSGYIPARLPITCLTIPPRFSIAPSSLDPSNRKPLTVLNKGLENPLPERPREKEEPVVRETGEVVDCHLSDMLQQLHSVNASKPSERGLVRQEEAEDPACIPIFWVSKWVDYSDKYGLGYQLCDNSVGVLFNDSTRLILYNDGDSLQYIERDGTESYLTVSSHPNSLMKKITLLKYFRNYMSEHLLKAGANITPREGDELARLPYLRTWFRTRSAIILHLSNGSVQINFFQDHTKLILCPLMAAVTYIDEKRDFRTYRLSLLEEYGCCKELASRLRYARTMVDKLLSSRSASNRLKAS
Test: qHTS for Inhibitors of PLK1-PDB (polo-like kinase 1 - polo-box domain): Primary Screen; also: nearly all actives have a fitted effect of over 65% in size; as to max response, negative = inhibition: series mostly up to about 57 µM
Conditions: Plk1 PBD binding of FITC phosphopeptide, fluorescence polarization
% is scaled to controls: 0 for no effect and ±100 for the full control effect; potency is read from the fitted curve at half-maximal effect.

Structure (SMILES) | max response, negative = inhibition [%] | Potency
C[C@@H]1CN([C@H](C)CO)C(=O)CCCn2nncc2CO[C@@H]1CN(C)C(=O)OCc1ccccc1 | -21.8 | –
COc1ccccc1NC(=O)C1=C(C)NC(=O)NC1c1ccc(C)s1 (stereo not drawn) | -4.66 | –
COc1cc(CNC2CCCC2)c(Br)cc1OCc1ccccc1 | -0.667 | –
CC(=O)C[C@@H]1OC[C@H](CO)N1S(=O)(=O)c1ccc(C)cc1 | -6.97 | –
CCc1c(C)sc(NC(=O)c2cccs2)c1C(N)=O | – | 4.74 µM (active)
O=C(NC1CCCC1)C1c2ccccc2OCC(=O)N1Cc1ccccc1 (stereo not drawn) | -5.56 | –
CC1=NN(C(=O)c2ccccc2Br)C(O)(c2cccnc2)C1 (stereo not drawn) | -6.62 | –
CC1(C(=O)NS(=O)(=O)c2cccc(OC(F)F)c2)CCN1C(=O)COc1ccc(Cl)cc1 (stereo not drawn) | 3.32 | –
O=C(NCCCCO)C(F)(F)C(F)(F)C(F)(F)C(=O)NCCCCO | – | 18.9 µM (active)
O=C(c1ccc(F)cc1)N1CCC(n2nnc3ccccc32)CC1 | -7.84 | –
COc1ccc(OC)c(C(=O)NC2CCCc3c2cnn3-c2cc(C)cc(C)c2)c1 (stereo not drawn) | -4.63 | –
COc1ccc(C(C)(O)c2nc(-c3cc(F)cc(F)c3)cs2)cc1 (stereo not drawn) | 4.82 | –
CCc1nc2ccc(C(=O)N(C)CCN(C)C)cn2c1N(CC)CCOC | -14.3 | –
COC(=O)[C@]12CCCCC=C1N(CCC1=CCCCC1)C(=O)[C@H](CC(=O)NCC1CCCCC1)C2 | -2.73 | –
CSCCC(c1nnnn1Cc1ccccc1)N1CCN(C/C=C/c2ccccc2)CC1 (stereo not drawn) | -5.15 | –
NC(c1csc(NC(=O)Nc2cccc(C(F)(F)F)c2)n1)C1CCCCC1 (stereo not drawn) | -5.95 | –
CCCc1cc(=O)oc2c(C)c(OCC(=O)Nc3ccccn3)ccc12 | 7.66 | –
O=C(CSc1cccc2cccnc12)N/N=C/c1cccnc1 | – | 7.52 µM (active)
CCc1nc2c(OCCOc3ccc(F)cc3)cccn2c1N(C)C(=O)c1ccccc1F | -3.7 | –
Cc1cc(Br)ccc1NC(=O)CCCOc1cc(=O)n(C)c2ccccc12 | -7.55 | –
COC(=O)[C@@]12C[C@@H](CC(=O)N3CCC(c4ccccc4)CC3)C(=O)N(Cc3ccccc3)C1=CCC(C)(C)C2 | -1.16 | –
CC1=NN(c2ccc(Cl)c(C(=O)O)c2)C(=O)/C1=C/c1ccc(-c2ccccc2[N+](=O)[O-])o1 | – | 0.844 µM (active)

Structure (SMILES) | max response, negative = inhibition [%] | Potency
CCc1nc2c(OCCC3CCCCC3)cccn2c1N(C)C(=O)c1ccco1 | -5.85 | –
CN1OC[C@@H]2CN(C(=O)C(C)(C)C)[C@H](c3ccc(-n4ccnc4)cc3)C[C@@H]21 | -0.5 | –
CN1CCN(C(=O)c2ccc(NC(=O)c3ccc(Br)o3)cc2)CC1 | -7.09 | –
COc1ccc(/C=C2/C(=O)OCc3cc(OC)c(OC)cc32)c(OC)c1 | -13 | –
Cc1ccc(-c2nn(-c3ccccc3)cc2/C=C2\SC(=S)N(CCCCCC(=O)O)C2=O)o1 | 165 | –
O=C(C1CCN(Cc2ccc(Cl)cc2)CC1)N1CCN(Cc2ccc3c(c2)OCO3)CC1 | 2.77 | –
COc1cc(C(=O)CCc2ccc3c(c2)OCO3)cc(OC)c1OC | -9.68 | –
Cc1ccc(-c2ccc(C3=CC(=O)CC(C)(C)C3=O)cc2)cc1 | -0.955 | –
COc1cc(/C=C2\C(=N)N3N=C(CC(=O)N4CCOCC4)SC3=NC2=O)cc(OC)c1OC | -14.2 | –
COC(=O)[C@]12CCCCC=C1N(Cc1ccc3c(c1)OCO3)C(=O)[C@H](CC(=O)NCc1cccs1)C2 | -8.01 | –
Cc1ccccc1S(=O)(=O)NC(=O)C1(C)CCN1C(=O)Cc1ccc(Cl)cc1Cl (stereo not drawn) | -14.1 | –
COc1cccc(CN(C)C(=O)CC[C@H]2O[C@@H](n3cnc4c(NC(=O)c5ccccc5)ncnc43)[C@H](O)[C@@H]2O)c1 | -1.63 | –
COc1ccccc1CNC(=O)c1cc(-c2cc(Cl)ccc2C)n[nH]1 | 0.345 | –
COc1ccc(OCc2ccc(-c3nc4ccccc4c(=O)n3N)o2)cc1 | 2.15 | –
COC(=O)c1ccccc1SC1CC(=O)N(c2cccc(C)c2)C1=O (stereo not drawn) | -24.8 | –
CN(C)[C@@H]1C(=O)C(C(N)=O)=C(O)[C@@]2(O)C(=O)C3=C(O)c4c(O)ccc(Cl)c4[C@@H](O)[C@H]3C[C@@H]12 | -16.8 | –
Cc1ccc(NC(=O)O/N=C/c2cccc([N+](=O)[O-])c2)cc1 | -16.5 | –
CCc1ccc(C2C(C#N)=C(N)N(N3CCOCC3)C3=C2C(=O)CC(C)(C)C3)s1 (stereo not drawn) | – | 26.7 µM (active)
CC(=O)N1Cc2cc(C(=O)NCc3cccc(F)c3)nc(-c3cccc(C4=CCCC4)c3)c2[C@H]1CCO | -3.4 | –
Cc1c(C(=O)NCC2CC2)sc(=O)n1Cc1cccc(F)c1 | 3.08 | –
COC(=O)Cc1ccc(NC(=S)NCc2ccccc2)cc1 | -14.7 | –
O=C(CN1C(=O)C2C3C=CC(C3)C2C1=O)Nc1nc(-c2ccccn2)cs1 (stereo not drawn) | -7.14 | –

Structure (SMILES) | max response, negative = inhibition [%] | Potency
O=C(O)c1ccc2c(=O)n3c(nc2c1)/C(=C/c1ccc(OC(F)F)cc1OC(F)F)CC3 | – | 10.6 µM (active)
C[C@H]1CN([C@@H](C)CO)C(=O)CCCn2cc(nn2)CO[C@@H]1CN(C)C(=O)Nc1ccccc1 | -14 | –
COc1ccc(-c2cc(NC=O)c3ncc(-c4cccc(C(=O)N(C)C)c4)n3c2)c(OC)c1 | -16.4 | –
Cc1ccc(C(=O)NCC(=O)NC2CC2)cc1 | -13.7 | –
CC1=C(C(=O)N(C)C)CC(CC(=O)NCCc2ccccn2)C(=O)N1CCC1=CCCCC1 (stereo not drawn) | -5.19 | –
CCCCC[C@@H]1C=C(C(=O)OCC)[C@H](c2ccccc2)N1S(=O)(=O)c1ccc(C)cc1 | -0.281 | –
COc1ccc(S(=O)(=O)Nc2ccc3cn[nH]c3c2)cc1[N+](=O)[O-] | -11.6 | –
CCOC(=O)[C@]12CCCC=C1N(Cc1ccc(Cl)cc1Cl)C(=O)[C@H](CC(=O)N1CCCCC1)C2 | -4.73 | –
Cc1cc(C(=O)N2CCCC2(C)C(=O)O)c(C)o1 (stereo not drawn) | -5.24 | –
CNC(=O)C[C@H]1C(=O)N(c2ccc(OC)cc2)C[C@@H]1Cc1ccccc1 | -11.8 | –
CN1CCN(CCCNC(=O)c2ccc(/C=C3\Oc4ccccc4N(Cc4ccc(Cl)cc4)C3=O)cc2)CC1 | -4.87 | –
CCCCCCN1CCN(C2CN(Cc3cn(CCCCCC)nn3)S(=O)(=O)C2)CC1 (stereo not drawn) | 6.53 | –
Nc1ncnc2c1ncn2[C@@H]1O[C@H](C(=O)N2CCCN(Cc3ccccc3F)CC2)[C@@H](O)[C@H]1O | -0.717 | –
Fc1ccc(Nc2nnns2)cc1 | – | 13.4 µM (active)
Oc1c(C(c2ccccn2)N2CCOCC2)ccc2cccnc12 (stereo not drawn) | – | 9.47 µM (active)
COc1ccc(NC(=O)CCCOc2ccc(C(C)=O)cc2)cc1S(=O)(=O)N1CCCCC1 | 2.7 | –
COc1cc(C2/C(=C(\O)c3ccc4c(c3)CC(C)O4)C(=O)C(=O)N2Cc2ccco2)ccc1O (stereo not drawn) | -6.21 | –
COc1cc(CCN=Cc2ccccc2O)c([N+](=O)[O-])cc1OC | -15.3 | –
CN(Cc1nc2ccccc2s1)C(=O)c1ccc(F)cc1 | -6.86 | –
Nc1nc2ncccn2c1-c1ccccc1 | -5.06 | –
COC(=O)[C@@]12C[C@@H](CC(=O)NCc3cccc(C(F)(F)F)c3)C(=O)N(Cc3ccco3)C1=CCC(C)(C)C2 | -2.23 | –
Cc1cccc(C)c1NC(=O)C(c1cccc(F)c1)N1CCN(C)CC1 (stereo not drawn) | -7.61 | –

Structure (SMILES) | max response, negative = inhibition [%] | Potency
N#Cc1c(-c2cccs2)nc(SCC(=O)c2ccc(Br)cc2)[nH]c1=O | – | 26.7 µM (active)
O=C1CSC(=S)N1c1ccc(Cl)c(Cl)c1 | – | 26.7 µM (active)
Nc1c(C(=O)O)cnn1-c1ccccc1 | – | 23.8 µM (active)
O=[N+]([O-])/C=C/c1ccc2c(ccn2Cc2ccccc2)c1 | – | 3.36 µM (active)
O=[N+]([O-])c1cc(Cl)cc(/C=N/NC(=S)Nc2cc(S(=O)(=O)N3CCOCC3)ccc2Cl)c1O | – | 10.6 µM (active)
COCC(=O)N(C)C[C@H]1Oc2cc(Br)ccc2S(=O)(=O)N([C@H](C)CO)C[C@H]1C | 4.87 | –
Cc1ccccc1C(=O)Nc1ccccc1NC(=O)c1ccccc1C | -16.3 | –
COC(=O)C[C@@H]1C=C[C@@H](NC(=O)c2cccnc2)[C@@H](CO)O1 | -16.8 | –
CCN(CC)C(=O)C1CCCN(Cc2cccc(Cl)c2)C1 (stereo not drawn) | -16.8 | –
Cc1nc(C(F)(F)F)ccc1C(=O)N1CCC1(C)C(=O)NS(=O)(=O)c1ccc(F)cc1F (stereo not drawn) | 1.72 | –
Cn1c(NCc2cccnc2)nc2cc(-c3ccc(F)cc3)sc2c1=O | -3.07 | –
CN1C(=O)C(CC(=O)Nc2ccccc2)S/C1=N/c1nccs1 (stereo not drawn) | – | 26.7 µM (active)
Cn1c(CNC(=O)c2ccco2)nnc1SCC(=O)N1CCN(c2ccccc2)CC1 | -4.04 | –
COc1cc(C=O)ccc1Oc1nnnn1-c1ccccc1 | -3.25 | –
CN(C)c1cccc(NC(=O)c2ccc(-c3ccc(F)c(F)c3)c3ccoc23)c1 | -11 | –
CCCN1CCN(CCCNC(=O)CN2C(=O)COc3ccccc32)CC1 | -2.49 | –
O=C(Cc1ccc2c(c1)CCCC2)Nc1ccccc1Cl | – | 16.8 µM (active)
N#CC1=C(N)Oc2n[nH]c(CSc3ccccc3)c2C12C(=O)Nc1ccccc12 (stereo not drawn) | -12.8 | –
CCN1C(=O)[C@@H]2[C@@H]3CN(S(=O)(=O)c4ccccc4C)[C@@H](c4ccc(Cl)cc4)[C@@H]3C(=O)C[C@@H]2C1=O | -4.29 | –
CCOC(=O)c1c(N)sc(C(C)=O)c1C | – | 21.2 µM (active)
CC(C)CCNC(=O)c1[nH]c(C(F)(F)F)nc1-c1ccccc1 | -2.14 | –
COc1ccc(C(O)c2nc(-c3ccc4c(c3)OCO4)cs2)cc1 (stereo not drawn) | 6.53 | –

Source: PubChem BioAssay AID720504 (National Center for Advancing Translational Sciences (NCATS), 2013)
